Screening results (PubChem)
PI5P4Ka inh: inhibitors of human PI5P4K alpha. 330,000 tested, 1.2% active. P48426. max response, %. PI5P4Kalpha enzyme, ADP-Glo luminescence, 60 min; active compounds read low. AID 652105; active = max response of -50% or lower; inconclusive = between -30% and -50%; inactive = -30% or higher; note: value at the top dose of about 77 µM; % is set by controls: 0 for no effect and ±100 for the full control effect
Target sequence (P48426 whole entry, looked up): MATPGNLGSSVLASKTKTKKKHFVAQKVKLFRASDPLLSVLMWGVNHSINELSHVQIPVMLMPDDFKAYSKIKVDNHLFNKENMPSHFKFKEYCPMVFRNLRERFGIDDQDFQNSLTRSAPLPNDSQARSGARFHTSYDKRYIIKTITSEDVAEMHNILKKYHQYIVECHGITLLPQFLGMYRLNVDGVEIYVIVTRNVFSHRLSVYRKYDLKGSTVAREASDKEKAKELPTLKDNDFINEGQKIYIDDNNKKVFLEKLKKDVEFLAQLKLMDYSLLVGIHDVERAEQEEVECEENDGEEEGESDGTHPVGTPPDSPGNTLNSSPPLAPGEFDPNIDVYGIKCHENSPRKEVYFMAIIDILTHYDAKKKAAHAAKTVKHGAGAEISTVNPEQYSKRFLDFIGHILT
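ADP-Glo luminescence end-point after a 60 min room-temperature kinase reaction. PI5P4Kalpha and substrate in HEPES pH 7.4 buffer with EGTA, 0.1% CHAPS and 5% DMSO; ATP at 5 microM final.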
BAZ2B inh: BAZ2B (human) inhibition. AID 504333. AlphaScreen BAZ2B-H3K14Ac peptide displacement. Potency, µM (top dose mostly 114 µM), without a hit: at the top dose activity change, negative = inhibition, actives largely listed as inhibitors. Q9UIF8. 360,000 tested, 4.4% active; note: potency is the fitted concentration of half-maximal effect; % is set by controls: 0 for no effect and ±100 for the full control effect; nearly all actives have a fitted effect of over 60% in size
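Protein-peptide AlphaScreen: BAZ2B 50 nM, b-H3K14Ac 50 nM, 1x PBS pH 7.4 + 0.01% Tween-20. Preincubation 30 min RT; cpd 30 min RT (top 110 uM); beads 20 min RT, light-protected.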
JMJD2A Tudor inh: blocks the human JMJD2A Tudor domain. AlphaScreen JMJD2A-Tudor / H3K4me3 peptide binding. Potency, µM (titrated, usually from 114 µM), without a hit: at the top dose activity change, negative = inhibition, actives largely listed as inhibitors. 390,000 tested, 4.4% active; note: potency is the fitted concentration of half-maximal effect; % is set by controls: 0 for no effect and ±100 for the full control effect; nearly all actives have a fitted effect of over 50% in size
L3MBTL1 inh: inhibitors of human L3MBTL1; Q9Y468; AlphaScreen L3MBTL1–H3K9me1 peptide binding; Potency, µM (titrated, usually from 57.1 µM), without a hit: top-dose activity, negative = inhibition, actives largely listed as inhibitors; 230,000 tested, 0.66% active; note: potency is the fitted concentration of half-maximal effect; % is set by controls: 0 for no effect and ±100 for the full control effect; nearly all actives have a fitted effect of over 60% in size
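Displacement of a biotinylated histone H3(1-15) peptide monomethylated at Lys9 (75 nM) from L3MBTL1 (50 nM) was measured by AlphaScreen after a 30 min room-temperature compound incubation; cefsulodin titration served as intraplate control.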
HP1b binding inh: blocks HP1-beta chromodomain binding to methylated histone tails; P83916; AlphaScreen HP1-beta / biotin-H3K9me3 peptide binding; Potency, µM (top dose mostly 114 µM), inactives show at the top dose activity change, negative = inhibition, actives largely listed as inhibitors; 390,000 tested, 0.56% active; note: potency is the fitted concentration of half-maximal effect; nearly all actives have a fitted effect of over 70% in size
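HP1-beta protein (50 nM final) preincubated 30 min at room temperature with biotinylated H3(1-18)K9me3 peptide (50 nM) in PBS pH 7.4, 0.01% Tween-20, then compound added for 30 min. AlphaScreen streptavidin donor/nickel chelate acceptor beads (10 ug/mL final), 30 min dark, luminescence read.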
G9a inh: blocks human histone lysine methyltransferase G9a. Potency, µM (highest dose often 102 µM), inactives show at the highest dose activity, negative = inhibition, hits mostly inhibitors. Q96KQ7. AID 504332. G9a H3K9 monomethylation, AlphaScreen, 2 h. 350,000 tested, 8.8% active; note: potency is the fitted concentration of half-maximal effect; % is set by controls: 0 for no effect and ±100 for the full control effect; nearly all actives have a fitted effect of over 75% in size
Target sequence (Q96KQ7 913-1193 limits assumed): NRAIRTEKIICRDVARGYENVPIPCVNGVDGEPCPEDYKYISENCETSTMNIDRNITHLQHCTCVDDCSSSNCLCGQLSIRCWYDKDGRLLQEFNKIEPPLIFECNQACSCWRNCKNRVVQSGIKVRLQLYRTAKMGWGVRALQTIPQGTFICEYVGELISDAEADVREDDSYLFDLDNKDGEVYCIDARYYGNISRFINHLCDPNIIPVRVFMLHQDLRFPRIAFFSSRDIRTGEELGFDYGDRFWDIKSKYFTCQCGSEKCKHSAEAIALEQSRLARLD
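Methyltransferase reactions run at room temperature for 2 h (20 nM enzyme, 500 nM biotin-H3K9 peptide, 20 uM SAM) after a 15 min compound preincubation; product detected by AlphaScreen beads and anti-H3K9me1 antibody.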
Numbers without * were called inactive; ? = inconclusive; / = no result given; [ ] = another dose, or the depositor's remark. Rows were chosen to be rich in hits. Some 11% of all compounds tested hit in one or more screens of this group. Unless noted, calls come from the whole dose curve; as a rule, active = well fitted inhibition curve with a large enough effect; inconclusive = small, poorly fitted or top-dose-only effect; inactive = no such curve, though single readings can be large or run the other way.

SMILES	PI5P4Ka inh	BAZ2B inh	JMJD2A Tudor inh	L3MBTL1 inh	HP1b binding inh	G9a inh
CCOC(=O)Cc1csc(NC(=O)c2ccncc2)n1	0	-6%	-17%	-1%	44%	9%[12.7 µM]
CC(=O)N1CCCc2cc(S(=O)(=O)N3CCCC(C(=O)Nc4ccc(F)cc4F)C3)ccc21 (stereo not drawn)	/	-9%	-13%	/	7%[57 µM]	-6%[59 µM]
COc1ccc(/C=N/Nc2ccc(C(F)(F)F)cc2[N+](=O)[O-])cc1O	0	?	89µM*	-4%	?	?
CCc1ccc(/C(C)=N/NC(=O)c2ccccn2)cc1	3	-9%	-13%	-19%	40%	10%
CC1CN(CCCCOc2ccc(F)cc2)CC(C)O1 (stereo not drawn)	-3	50µM*	?	3%[11.4 µM]	50µM*	10µM*
O=C(Nc1cccc(S(=O)(=O)N2CCOCC2)c1)c1cccc(S(=O)(=O)N2CCCCC2)c1	2	3%	-18%	0%	16%	?
CC(=O)c1ccc(N2C(=O)N(Cc3cc(C)ccc3C)c3ccccc3S2(=O)=O)cc1	/	-5%	-11%	/	29%	5%[59 µM]
COc1ccc(CNc2ncnc3ccc(-c4c(C)noc4C)cc23)c(OC)c1	/	/	/	/	/	8%[0.501 µM]
COc1ccc2c(c1)c1ncnc(N3CCN(Cc4ccc5c(c4)OCO5)CC3)c1n2C	/	0%	/	2%	/	-43%[59 µM]
Cc1ccc(C)c(NC2=C(c3ccc(C(F)(F)F)cc3)C(=O)c3ccccc32)c1	/	?	?	/	-20%	-39%[59 µM]
CCOC(=O)C1=C(CN(C)Cc2ccccc2)NC(=O)NC1c1ccc(OC(C)C)cc1 (stereo not drawn)	/	/	?	/	-7%	-31%[59 µM]
CCc1cc(C(=O)N/N=C/c2ccc(O)cc2O)c2ccccc2n1	1	45µM*	79µM*	/	35%	13%
c1ccc(-c2nnc3sc(-c4csc5c4CCCC5)nn23)cc1	?	14%	?	-4%	?	5µM*
COc1ccc(CCNCC(=O)Nc2ccccc2C(F)(F)F)cc1	-11	50µM*	3.2µM*	52%	?	2.5µM*
Cc1cc(C)cc(NC(=O)c2ccc3oc(=O)c(S(=O)(=O)c4ccc(F)cc4)cc3c2)c1	/	-14%	-16%	/	9%	-26%[59 µM]
CCC(Sc1nc2nccnc2c(=O)n1Cc1ccc(F)cc1)C(=O)NC1CCCCC1 (stereo not drawn)	/	4%	-1%	/	46%	13%[59 µM]
Fc1ccc(-n2c(-c3ccc4c(c3)OCO4)n[nH]c2=S)cc1Cl	-12	-27%	-20%[57.1 µM]	4%	6%	1.4µM*
COc1cc(C2Nc3cccc4cccc(c34)N2)cc(OC)c1O	/	?	?	22µM*	?	7.9µM*
Nc1c(-c2nc(-c3cccs3)no2)nnn1-c1ccc(Cl)cc1	/	-3%	8%	/	25%	4%[59 µM]
COc1ccc(OCC(=O)NNC(=S)NC(=O)c2ccc(Br)o2)cc1	-6	-10%	-24%	/	-17%	22µM*
O=C(N/N=C/c1ccc([N+](=O)[O-])cc1)c1cccs1	-4	-36%	-35%	?	31%	50µM*
O=C1CCCN2N=C(SCC(=O)Nc3ccccc3C(F)(F)F)SC2=N1	-6	56µM*	?	/	?	19%
CCc1ccccc1-n1cnc2cc(C(=O)NC3CCCCCC3)ccc21	/	-17%	-16%	/	10%	-26%[59 µM]
CCOc1ccc(C(=O)c2cn(Cc3ccccc3)c3c(F)cc(F)cc3c2=O)cc1	/	-20%	-25%	/	5%	-19%[59 µM]
N#Cc1c(Nc2cccc(F)c2)sc2c(O)cc(=O)[nH]c12	-76*	?	-21%	?	18%	?
SMILES	PI5P4Ka inh	BAZ2B inh	JMJD2A Tudor inh	L3MBTL1 inh	HP1b binding inh	G9a inh
COc1ccc(NC(=S)Nc2cc(-c3ccccc3)[nH]n2)cc1Cl	/	?	56µM*	-30%	?	?
O=C(COC(=O)c1cc(Cl)ccc1O)NCCNC(=O)COC(=O)c1cc(Cl)ccc1O	-8	10%	-12%	/	9%	40µM*
CC1(CCc2ccc3c(c2)OCO3)NCCc2c1[nH]c1ccccc21 (stereo not drawn)	4	-38%	?	/	14%	50µM*
COC(=O)CN1C(=O)Nc2ccc(Cl)cc2C1c1ccccc1 (stereo not drawn)	6	-19%	-12%	/	19%	7%
O=C(c1ccc2c(c1)N(Cc1ccccc1)C(=O)c1ccccc1S2(=O)=O)N1CCOCC1	/	-14%	-12%	/	14%	0%[59 µM]
Cc1cc(=O)n(Cc2ccc(F)cc2Cl)c2c1c(C)nn2C	/	0%	-2%	/	46%	14%[59 µM]
COc1cccc(OCC(O)CN2CCN(c3ccc(F)cc3)CC2)c1 (stereo not drawn)	3	?	-20%	/	22%	-9%[2.33 µM]
Cc1ccc(-c2nc(CN(C)C)cc(CN(C)C)c2O)cc1	2	?	?	-5%	27%	50µM*
N#Cc1ccc(C(=O)OCC(=O)Nc2ccc(N3CCOCC3)cc2)cc1	-12	/	-7%	-1%	25%	10µM*
C=CCn1c(-c2ccc(OC)cc2)csc1=Nc1c(C)n(C)n(-c2ccccc2)c1=O	-8	?	?	/	-10%	?
COc1ccc(N2CCN(C(=O)c3ccccc3NC(=O)c3ccccc3)CC2)cc1	2	-38%	-31%	/	-11%	45µM*
Cc1ccc2nc(/C(C#N)=C\c3ccc(N4CCOCC4)o3)[nH]c2c1	-24	?	-26%	-9%	-3%	10µM*
CCOc1cc(C(=O)NCc2ccc(-c3nc4ccccc4o3)cc2)cc(OCC)c1OCC	/	1%	-3%	-6%	14%	28µM*
CC[n+]1c(/C=C/c2ccc(OC(C)=O)c(OC)c2)ccc2ccccc21	0	-8%	?	/	-27%	25µM*
CC1CCN(CCCNC(=O)c2ccc(Cn3c(=S)[nH]c4ccc(Br)cc4c3=O)cc2)CC1	/	?	/	-29%	/	18µM*
Cc1ccc(N2CCN(/N=C/c3ccccc3[N+](=O)[O-])CC2)cc1	-4	?	?	?	?	7.9µM*
COc1ccc(NC(=O)c2oc3ccccc3c2NC(=O)COc2ccc(C(C)C)cc2)c(OC)c1	/	-4%	-13%	/	22%	4%[59 µM]
CNC(=S)NNC(=O)COc1ccc(C)c(C)c1	3	-5%	50µM*	6%	8%	32µM*
